In PubChem BioAssay (NCATS):
Inconclusive results are not listed. Active and inactive are the calls of the source. The call rests on the fitted dose curve. Bridge positions count the residues as written; N and C are the ends. Peptide text beside a SMILES is read from it.

Legend:
[1] = Primary qHTS for Huh7 cytotoxicity: counterscreen for inhibitors of MERS-S pseudotyped particle cell entry (AID 1479147); settings: outcome: dose series up to 57.1 µM unless noted
[2] = Primary qHTS for inhibitors of MERS-S pseudo-typed particle cell entry (AID 1479149); settings: outcome: dose series up to 57.1 µM unless noted; further: nearly all actives have a fitted effect of over 60% in size
[3] = Primary qHTS for Vero E6 cytotoxicity: counterscreen for inhibitors of SARS-S pseudo-typed particle cell entry (AID 1479150); settings: outcome: dose series up to 57.1 µM unless noted
[4] = Cytotoxicity counterscreen for inhibitors of SARS-CoV-2 cell entry (AID 1645845); settings: outcome: dose series up to 57.1 µM unless noted; further: nearly all actives have a fitted effect of over 50% in size; further: potency means the concentration at half of the fitted maximal effect
Summary of the method: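 ATP-content luminescence (ATPLite 1step, 15 min RT) read after 48 h compound exposure of Expi293F cells stably expressing human ACE2; normalized to cells-only wells and media-only wells.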

[5] = Primary qHTS to identify inhibitors of SARS-CoV-2 cell entry (AID 1645846); settings: SARS-CoV-2 pseudovirus cell entry assay, luminescence; activity change, negative = inhibition: at 57.1 µM (top of the series) unless noted; further: nearly all actives have a fitted effect of over 45% in size
Summary of the method: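 HEK293 cells stably expressing human ACE2, pre-treated 1 h with compound, then infected with MLV particles pseudotyped with Wuhan-Hu-1 spike (C-terminal 19-aa truncation). Luciferase luminescence after 48 h at 37 °C, normalised to spike PP and bald PP.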

CC[C@@H]1CCN[C@H](C(=O)N[C@@H]([C@H]2O[C@H](SC)[C@H](O)[C@@H](O)[C@H]2O)[C@H](C)Cl)C1
inactive: Potency [1] | Potency [2] | Potency [3] | Potency [4]

CC(=O)N(CC(C)C(=O)O)c1c(I)cc(I)c(N)c1I (stereo unspecified)
inactive: Potency [1] | Potency [2] | Potency [3] | Potency [4]

CCCCC(=O)N(Cc1ccc(-c2ccccc2-c2nn[nH]n2)cc1)[C@H](C(=O)O)C(C)C
inactive: Potency [1] | Potency [2] | Potency [3] | Potency [4]

CC1CCCC(C)N1C(=S)Nc1cccc(C(F)(F)F)c1 (stereo unspecified)
inactive: Potency [1] | Potency [2] | Potency [3] | Potency [4]

[Mn].[O]=[Mn][OH].[O]=[Mn][OH]
inactive: Potency [1] | Potency [2] | Potency [3] | Potency [4]

NS(=O)(=O)c1cc2c(cc1Cl)NC(Cc1ccccc1)NS2(=O)=O (stereo unspecified)
inactive: Potency [1] | Potency [2] | Potency [3] | Potency [4]
-16.2%: activity change, negative = inhibition [5]

CCCCCCC(=O)O[C@H]1CC[C@H]2[C@@H]3CCc4cc(O)ccc4[C@H]3CC[C@]12C
inactive: Potency [1] | Potency [2] | Potency [3] | Potency [4]

Cc1nccn1CCC(C(N)=O)(c1ccccc1)c1ccccc1
-25.4%: activity change, negative = inhibition [5]
inactive: Potency [1] | Potency [2] | Potency [3] | Potency [4]

CCN(CC)CCOc1ccc2nc(N(C)C)sc2c1
inactive: Potency [1] | Potency [2] | Potency [3] | Potency [4]
-8.36% [at 114 µM]: activity change, negative = inhibition [5]

O=P(O)(O)OC(CO)CO
inactive: Potency [1] | Potency [2] | Potency [3] | Potency [4]

CC[C@H]1OC(=O)C[C@@H](O)[C@H](C)[C@@H](O[C@@H]2O[C@H](C)[C@@H](O)[C@H](N(C)C)[C@H]2O)[C@@H](CCN2C[C@H](C)C[C@H](C)C2)C[C@@H](C)C(=O)/C=C/C(C)=C/[C@@H]1CO[C@@H]1O[C@H](C)[C@@H](O)[C@@H](OC)[C@H]1OC
inactive: Potency [1] | Potency [2] | Potency [3] | Potency [4]

O=C(c1ccc(F)c(F)c1Nc1ccc(I)cc1F)N1CC(O)([C@@H]2CCCCN2)C1
active: Potency [4] 31.6 µM
inactive: Potency [1] | Potency [2] | Potency [3]

CN1C2CC[C@@H]1CC(OC(=O)[C@H](CO)c1ccccc1)C2 (stereo partly specified)
inactive: Potency [1] | Potency [2] | Potency [3] | Potency [4]
-26.3%: activity change, negative = inhibition [5]

CC(C)CC(NC(=O)CNC(=O)C(Cc1ccc(O)cc1)NC(=O)C(CO)NC(=O)C(Cc1c[nH]c2ccccc12)NC(=O)C(Cc1cnc[nH]1)NC(=O)C1CCC(=O)N1)C(=O)NC(CCCN=C(N)N)C(=O)N1CCCC1C(=O)NCC(N)=O (stereo unspecified)
-25.2%: activity change, negative = inhibition [5]
inactive: Potency [1] | Potency [2] | Potency [3] | Potency [4]

CCCCCCCCCCCCCCCCCC(=O)NCCCC[C@H](NC(=O)CC[C@@H](NC(=O)[C@H](C)NC(=O)[C@@H](C)O[C@H]1[C@H](O)[C@@H](CO)OC(O)[C@@H]1NC(C)=O)C(N)=O)C(=O)O (stereo partly specified)
inactive: Potency [1] | Potency [2] | Potency [3] | Potency [4]

NC(N)=NCC1COC2(CCCCC2)O1 (stereo unspecified)
inactive: Potency [1] | Potency [2] | Potency [3] | Potency [4]

Cn1nnnc1SCC1=C(C(=O)O)N2C(=O)[C@@H](NC(=O)[C@H](OC=O)c3ccccc3)[C@H]2SC1
inactive: Potency [1] | Potency [2] | Potency [3] | Potency [4]

COC(=O)[C@@H](N)CS
inactive: Potency [1] | Potency [2] | Potency [3] | Potency [4]

CCCCCCCCCCCCCCCC(=O)OCC(O)C1OC(=O)C(O)=C1O (stereo unspecified)
inactive: Potency [1] | Potency [2] | Potency [3] | Potency [4]

CCCCN(CCCC)C(=S)[S-].CCCCN(CCCC)C(=S)[S-].[Zn+2]
inactive: Potency [1] | Potency [2] | Potency [3] | Potency [4]

C[N+]1(C)CCN(CC(O)(c2ccccc2)C2CCCCC2)CC1 (stereo unspecified)
inactive: Potency [1] | Potency [2] | Potency [3] | Potency [4]

NCCCC[C@H](NC(=O)[C@@H]1CCCN1C(=O)[C@@H]1CSSC[C@H](NC(=O)CNC(=O)CNC(=O)CN)C(=O)N[C@@H](Cc2ccc(O)cc2)C(=O)N[C@@H](Cc2ccccc2)C(=O)N[C@@H](CCC(N)=O)C(=O)N[C@@H](CC(N)=O)C(=O)N1)C(=O)NCC(N)=O (H-GGGCYFQNCPKG-NH2; disulfide 4-9)
inactive: Potency [1] | Potency [2] | Potency [3] | Potency [4]

CC(C)N(CCCCOCC(=O)NS(C)(=O)=O)c1cnc(-c2ccccc2)c(-c2ccccc2)n1
inactive: Potency [1] | Potency [2] | Potency [3] | Potency [4]

CCCCCC(O)/C=C/[C@@H]1C(CCCCCCC(=O)O)C(=O)C[C@@H]1O (stereo partly specified)
inactive: Potency [1] | Potency [2] | Potency [3] | Potency [4]

CN1c2c(nc(N)[nH]c2=O)NC[C@@H]1CNc1ccc(C(=O)N[C@@H](CCC(=O)O)C(=O)O)cc1
inactive: outcome [1] inactive [at 5.34 µM] | outcome [2] inactive [at 5.34 µM] | outcome [3] inactive [at 5.34 µM] | outcome [4] inactive [at 5.25 µM]

CCC(c1ccccc1)c1c(O)c2ccccc2oc1=O (stereo unspecified)
inactive: Potency [1] | Potency [2] | Potency [3] | Potency [4]

CC(=O)Oc1c(C)cc(OCC(O)CNC(C)C)c(C)c1C (stereo unspecified)
inactive: Potency [1] | Potency [2] | Potency [3] | Potency [4]

CON=C1C[C@]2(C[C@@H]3C[C@@H](C/C=C(\C)C[C@@H](C)/C=C/C=C4\CO[C@@H]5[C@H](O)C(C)=C[C@@H](C(=O)O3)[C@]45O)O2)O[C@H](/C(C)=C/C(C)C)[C@H]1C
inactive: Potency [1] | Potency [2] | Potency [3] | Potency [4]

O=P(O)(O)OC1C(OP(=O)(O)O)C(OP(=O)(O)O)C(OP(=O)(O)O)C(OP(=O)(O)O)C1OP(=O)(O)O (stereo unspecified)
inactive: Potency [1] | Potency [2] | Potency [3] | Potency [4]
-23.6%: activity change, negative = inhibition [5]

Cc1oc(-c2ccccc2)nc1CCOc1ccc(CC2C(=O)NOC2=O)cc1 (stereo unspecified)
-23.4%: activity change, negative = inhibition [5]
inactive: Potency [1] | Potency [2] | Potency [3] | Potency [4]

CCC(=O)O[C@@H]1[C@@H](C)O[C@@H](O[C@H]2[C@H](N(C)C)[C@@H](O)[C@H](O[C@H]3[C@@H](CC=O)C[C@@H](C)[C@@H](OC(C)=O)/C=C/C=C/C[C@@H](C)OC(=O)C[C@@H](OC(=O)CC)[C@@H]3OC)O[C@@H]2C)C[C@]1(C)OC(C)=O
inactive: Potency [1] | Potency [2] | Potency [3] | Potency [4]
